# Screen size: about 78,000 compounds; about 1,800 (2.3%) were called active. Roughly 27% stayed inconclusive and do not appear here. Cut-off read from the data, not from the text of the source: active = inhibition above about 30%; inconclusive = mostly about 10% to 28%; inactive = weaker than that. The full list was thinned out, with actives kept by preference.
# Target: Interleukin-1 receptor-like 1 (Homo sapiens) (UniProt Q01638)
# Test: blocks human ST2 binding to IL-33, primary screen, biochemical, AlphaLISA (AID 1259354)
# Settings: AlphaLISA ST2-Fc/biotin-IL-33 interaction, 1 h; at 17 µM, active compounds read high
# Interleukin-1 receptor-like 1 (Homo sapiens), sequence (Q01638 whole entry, looked up): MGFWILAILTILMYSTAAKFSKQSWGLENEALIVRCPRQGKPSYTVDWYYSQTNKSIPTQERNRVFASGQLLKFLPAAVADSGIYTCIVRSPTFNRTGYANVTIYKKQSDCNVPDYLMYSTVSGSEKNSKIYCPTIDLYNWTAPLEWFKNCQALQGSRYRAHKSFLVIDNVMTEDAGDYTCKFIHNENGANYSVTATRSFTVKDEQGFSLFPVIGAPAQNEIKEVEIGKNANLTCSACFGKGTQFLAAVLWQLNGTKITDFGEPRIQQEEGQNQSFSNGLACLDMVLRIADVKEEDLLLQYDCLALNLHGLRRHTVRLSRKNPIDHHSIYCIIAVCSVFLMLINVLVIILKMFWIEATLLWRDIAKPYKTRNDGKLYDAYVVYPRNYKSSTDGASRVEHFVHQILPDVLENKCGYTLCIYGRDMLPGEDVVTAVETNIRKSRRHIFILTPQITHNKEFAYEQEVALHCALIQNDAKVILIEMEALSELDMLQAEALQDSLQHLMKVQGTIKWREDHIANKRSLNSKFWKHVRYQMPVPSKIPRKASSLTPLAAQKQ
row,SMILES,inhibition
1,O=C(Nc1ccccc1-c1ccccc1)c1ccccc1[N+](=O)[O-],inactive
2,Cc1ccc2ncc(NC(=O)c3cccs3)c(=O)n2c1,83% (active)
3,O=C1CCCN1C1CCN(Cc2nnc(C3CC3)o2)CC1,inactive
4,CCOc1ccc(-n2c(C)cc(C(=O)CN3CCC(C)CC3)c2C)cc1,inactive
5,COc1ccc(C2=NN3COc4ccc(Br)cc4C3C2)cc1 (centres undefined),36% (active)
6,COc1ccccc1OCCNC(=O)c1ccccc1O,inactive
7,COc1ccc(OC)c(S(=O)(=O)NCCC(C)C)c1,inactive
8,COc1ccccc1C(=O)N/C(=C\c1ccc2c(c1)OCO2)C(N)=O,inactive
9,O=C1CN(C(=O)c2nn(CCCc3ccccc3)c3c2CN(Cc2cccnc2)CC3)CCN1,inactive
10,O=C(Nc1ccc(Cl)cc1)Nc1ccc2n(c1=O)C[C@H]1C[C@@H]2CN(C(=O)Cc2cccs2)C1,inactive
11,O=C1CCC(C(=O)N2CCN(Cc3cccnc3)CC2)CN1CC1CCCCC1 (centres undefined),inactive
12,FC(F)(F)c1cccc(NCn2nnc3ccccc32)c1,inactive
13,Cc1ccc(C(=O)Nc2ccc3nn(-c4ccccc4)nc3c2)cc1,inactive
14,CN(C)c1ccc(/C=C2\N=C(c3cccc(I)c3)OC2=O)cc1,inactive
15,CCC(=O)Nc1ccc(Nc2nc(C)cc(Nc3ccc(OC)cc3)n2)cc1,inactive
16,CC1CN(C2CC(=O)N(c3ccc(Br)cc3Br)C2=O)CC(C)O1 (centres undefined),inactive
17,O=C(CN1C(=O)C2CCCCN2C(=O)c2ccccc21)NCC1CCCO1 (centres undefined),inactive
18,NC(=O)c1c(NC(=O)c2cc(=O)c3ccccc3o2)sc2c1CCCCC2,inactive
19,O=C1NC(=O)/C(=C\c2ccc(-c3cccc(Cl)c3)o2)S1,inactive
20,CCN(CC)S(=O)(=O)c1ccc(C(=O)Nc2nnc(-c3cc(OC)cc(OC)c3)o2)cc1,inactive
21,O=C(CN1C(=O)/C(=C\c2ccc(C(F)(F)F)cc2)Sc2ccccc21)NCC1CCCO1 (centres undefined),30% (active)
22,CC1CCN(S(=O)(=O)c2ccc(Cl)c(C(=O)Nc3ccccc3[N+](=O)[O-])c2)CC1,34% (active)
23,N/C(=N/OC(=O)c1ccc2c(c1)OCO2)c1ccc(Cl)cc1,inactive
24,O=[N+]([O-])c1ccc(O)c(C=Nc2ccc3oc(-c4ccccc4)nc3c2)c1,inactive
25,C=CCOc1ccc(C2C(C(=O)OCC(C)C)=C(C)N=C3SCCC(=O)N32)cc1 (centres undefined),inactive
26,N#CC1=C(N)OC2=C(C(=O)CC(c3ccccc3)C2)C1c1cccs1 (centres undefined),inactive
27,COc1ccc(-c2oc3ncn(Cc4ccco4)c(=N)c3c2-c2ccc(OC)cc2)cc1,31% (active)
28,COc1ccc(S(=O)(=O)Nc2ccc(Br)cc2)cc1,inactive
29,CCCc1n[nH]c(=O)n1-c1ccccc1Cl,inactive
